These results are taken from PubChem BioAssay (EPA / NIEHS).

Each structure is given as a SMILES string. Active and inactive are the calls of the source. The calls were made as follows: active = hit-call score of the fitted dose curve at least 0.9, where 1 is the maximum; inactive = score below 0.9.

This assay can be described thus: APR_HepG2_StressKinase_1hr: Apredica 1-hour HepG2 Assay for Stress Kinase (AID 2282906). Conditions: HepG2 stress kinase (phospho-c-Jun) imaging, actives raise or lower the signal. As for the experimental part:
APR_HepG2_1hr is a cell-based, multiplexed-readout assay that uses HepG2, a human liver cell line, with measurements taken at 1 hour after chemical dosing in a 384-well plate.APR_HepG2_StressKinase_1hr is one of 10 assay component(s) measured or calculated from the APR_HepG2_1hr assay. It is designed to make measurements of enzyme activity, a form of enzyme reporter, as detected with fluorescence intensity signals by HCS Fluorescent Imaging technology.Data from the assay component APR_HepG2_StressKinase_1hr was analyzed into 1 assay endpoint. This assay endpoint, APR_HepG2_StressKinase_1hr, was analyzed with bidirectional fitting relative to DMSO as the negative control and baseline of activity. Using a type of enzyme reporter, measures of protein for gain or loss-of-signal activity can be used to understand the signaling at the pathway-level as they relate to the gene . Furthermore, this assay endpoint can be referred to as a primary readout, because this assay has produced multiple assay endpoints where this one serves a signaling function. To generalize the intended target to other relatable targets, this assay endpoint is annotated to the cell cycle intended target family, where the subfamily is stress response.
Cells were treated with dimethyl sulfoxide (DMSO) as a solvent control at a final concentration of 0.5% v/v or with compounds in DMSO with a resulting final DMSO concentration of 0.5% v/v. Compound treatment was done at concentrations of 0.39, 0.78, 1.56, 3.12, 6.24, 12.5, 25, 50, 100, and 200 uM in duplicate on each plate. Cells were treated with compounds for 1, 24, or 72 hr. Carbonyl […] m-chloro-phenylhydrazone (CCCP) and taxol were used as positive controls for mitochondrial function and cytoskeletal stability, respectively; DMSO served as the negative control for this experiment. Cells were fixed by the direct addition of 50 uL formaldehyde in Hank's Balanced Salt Solution (HBSS) to a final concentration of 3.7%. After incubation in the fixation medium for 30 min at room temperature (293-298 K), cells were rinsed twice with HBSS and treated with cell permeabilization buffer (16 uL of 0.5% Triton X-100) for 10 min at room temperature (293-298 K) before labeling. For mitochondrial membrane potential and mitochondrial measurements, pre-fixed cells were incubated with 50 uL of MitoTracker Red CMXRos (Invitrogen) at a concentration of 250 nM for 30 min before fixation. In the remaining cases, post-fixed cells were labeled by incubation with a multiplexed mixture of primary antibodies in HBSS for 60 min at room temperature (293-298 K) to detect immunoreactivity of c-Jun (1:500), phospho-histone H3 (1:100), phospho-histone H2A.x (1:200), p53 (1:400), alpha-tubulin (1:200) and Hoechst 33342 (2 ug/mL). Cells were labeled for multiplexed imaging on two separate plates: a) Hoechst 33342, MitoTracker Red, phospho-histone H3, and alpha-tubulin, and b) Hoechst 33342, phospho-histone H2A.x, and c-Jun. A final rinse with HBSS (50 uL) was performed before analysis. The primary and secondary antibodies for the proteins were phospho-histone H3 (rabbit anti-phospho-histone H3 and FITC-donkey anti-rabbit IgG), phospho-histone H2A.x (mouse anti-phospho-histone H2A.x and FITC-donkey anti-mouse IgG), c-Jun (rabbit anti-phospho-c-Jun and Cy3-donkey anti-rabbit IgG), p53 (sheep anti-p53 and Cy5-donkey anti-sheep IgG), alpha-tubulin (mouse anti-alpha-tubulin and Cy5-donkey anti-mouse IgG). These antibodies are available as the CellCiphr HepG2 assay kit (Millipore).Digital images of each well were captured using a Cellomics ArrayScan VTI (Thermo Scientific Cellomics) (0.8 NA objective, 0.63x optical coupler, and XF-93 filter set) at 20x magnification. The images were acquired using the autofocus feature of the ArrayScan instrument, which entails the following steps. First, the camera focuses on channel 1 (Hoechst 33342), where nuclei are identified. Second, a Z offset of 1 um is used for capturing mitochondria (MitoTracker Red). […]
`CCOC(=O)C(C)Oc1ccc(Oc2nc3ccc(Cl)cc3o2)cc1` (stereo not given): the compound was classed as inactive. For the compound `COC(=O)c1ccc(CNS(C)(=O)=O)cc1S(=O)(=O)NC(=O)Nc1nc(OC)cc(OC)n1`, the result was inactive. For `S=C(S)NCCNC(=S)S.[Mn+2].[S-]C([S-])=NCCN=C([S-])[S-].[Zn+2]`, the compound was classed as inactive. Consider `CCCCCOC(=O)COc1cc(N2C(=O)C3=C(CCCC3)C2=O)c(F)cc1Cl`, for which the AC50 is 87.4 µM (active).

`COC(=O)c1cccc(C)c1S(=O)(=O)NC(=O)Nc1nc(OCC(F)(F)F)nc(N(C)C)n1`: the result was inactive.

Take `CCSC(=O)N(CC(C)C)CC(C)C`: the call was inactive. In the case of `Cc1nn(C)c(Oc2ccccc2)c1C=NOCc1ccc(C(=O)OC(C)(C)C)cc1`, the compound was classed as inactive. For the compound `Oc1ccc(C(c2ccc(O)cc2)C(Cl)(Cl)Cl)cc1`, the AC50 was 94.2 µM (active). For `c1ccc2[nH]c(-c3cscn3)nc2c1`, the compound was called inactive. On the same count and under the same terms, the entry for `COc1nc(C)nc(NC(=O)NS(=O)(=O)c2ccccc2OCCCl)n1` is “inactive”. The same measure, in the same setting: with `COC(=O)c1ccccc1S(=O)(=O)NC(=O)Nc1nc(OC(F)F)cc(OC(F)F)n1` the entry was “inactive”. Still for that read-out and setting: the entry for `COc1c(Cl)ccc(Cl)c1C(=O)O` is “inactive”. With `CCCN(CCC)c1c([N+](=O)[O-])cc(C(F)(F)F)c(N)c1[N+](=O)[O-]`, the AC50 was 75.8 µM (active). In the case of `CCC(O)=C1C(=O)CC(C(=O)O)CC1=O` (stereo not given), the call was inactive. For `CC(C)(c1ccc(O)cc1)c1ccc(O)cc1`, the outcome was inactive. `CCOC(=O)COc1cc(-n2ncc(C(F)(F)F)c(C)c2=O)c(F)cc1Cl`: the compound was called inactive. As to `CCOC(=O)[C@H](C)Oc1ccc(Oc2nc3ccc(Cl)cc3o2)cc1`, the outcome was inactive. Consider `CCN(CC)C(=O)c1cccc(C)c1`, for which the outcome was inactive. The same measure, in the same setting: with `CCN(Cc1c(F)cccc1Cl)c1c([N+](=O)[O-])cc(C(F)(F)F)cc1[N+](=O)[O-]` the entry was “inactive”; with `c1ccc(Nc2ccccc2)cc1`, “inactive”. Consider `CCCCOC(=O)C(C)Oc1ccc(Oc2ccc(C(F)(F)F)cn2)cc1` (stereo not given), for which the result was inactive. Same read-out and setting: with `COC(=O)c1ccccc1C(=O)O` the entry was “inactive”; with `CCCCC(CC)COC(=O)c1ccccc1C(=O)O` (stereo not given), “inactive”. As to `COCCO`, the outcome was inactive. The same measure, in the same setting: with `CCCOC(=O)NCCCN(C)C` the entry was “inactive”; with `CCCCC(CC)CN1C(=O)C2C3C=CC(C3)C2C1=O` (stereo not given), “inactive”; with `O=C(O)C1(C(=O)Nc2ccc(Cl)cc2Cl)CC1`, “inactive”.

`CSC(=O)c1cccc2nnsc12`: the outcome was inactive. Still for that read-out and setting: with `CC1(C)C(C=C(Cl)Cl)C1C(=O)OCc1cccc(Oc2ccccc2)c1` (stereo not given) the entry was “inactive”; with `CN(C)C(=O)Nc1ccc(Cl)c(Cl)c1`, “inactive”; with `CCCCOCCOCCOCc1cc2c(cc1CCC)OCO2`, “inactive”. For the compound `C#CCOC(=O)[C@@H](C)Oc1ccc(Oc2ncc(Cl)cc2F)cc1`, the compound was classed as inactive.

Regarding `CCC(C)OC(=O)N1CCCCC1CCO` (stereo not given), the compound was called inactive. On to `CCCCOC(=O)[C@@H](C)Oc1ccc(Oc2ccc(C(F)(F)F)cn2)cc1`, for which the compound was classed as inactive.

With `CCCCCCC(C)OC(=O)COc1nc(F)c(Cl)c(N)c1Cl` (stereo not given), the result was inactive. Turning to `S=C([S-])NCCNC(=S)[S-].[Mn+2]`, the outcome was inactive. The same measure, in the same setting: with `CCCOC(=O)c1ccc(C(=O)OCCC)nc1` the entry was “inactive”. For the compound `O=C(Nc1ccc([N+](=O)[O-])cc1Cl)c1cc(Cl)ccc1O`, the AC50 was 0.364 µM (active). In the case of `CCCN(CCC)C(=O)SCC`, the outcome was inactive.

In the case of `COC(=O)c1c(Cl)nn(C)c1S(=O)(=O)NC(=O)Nc1nc(OC)cc(OC)n1`, the outcome was inactive.
